These results are taken from PubChem BioAssay AID492972 (The Scripps Research Institute Molecular Screening Center, 2010).

Each structure is given as a SMILES string. Among all 340,000 compounds or so, about 930 (0.27%) were called active. This is one part of a sample in which actives are shown more often than they occur.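 Rule for the calls: active = inhibition above the screen-wide average of all tested compounds plus 3 SD (cut at about 25% in these data); inactive = the rest.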

Sequence of Platelet-activating factor acetylhydrolase IB subunit alpha1 (Homo sapiens) (Q15102 whole entry, looked up): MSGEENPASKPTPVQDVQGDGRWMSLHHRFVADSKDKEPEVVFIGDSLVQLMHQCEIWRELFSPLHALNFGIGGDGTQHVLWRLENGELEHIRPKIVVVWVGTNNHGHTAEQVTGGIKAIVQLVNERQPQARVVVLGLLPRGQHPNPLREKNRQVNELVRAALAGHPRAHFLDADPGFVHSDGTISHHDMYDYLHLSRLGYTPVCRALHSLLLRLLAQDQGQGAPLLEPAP

This experiment has as its target Platelet-activating factor acetylhydrolase IB subunit alpha1 (Homo sapiens) (UniProt Q15102). Put plainly: inhibition of PAF acetylhydrolase 1B subunit 3 – biochemical, fluorescence polarization, human, primary screen (AID 492972).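 Note: 0% = enzyme with DMSO only and 100% = wells lacking PAFAH1B3 protein.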 The settings on record: recombinant PAFAH1B3, FP-rhodamine probe, at 3.39 µM, stronger effect = higher value.
In the case of `CC(C)(C)NC(=O)NC(=O)CN1CCC(Cc2ccccc2)CC1`, the inhibition (in general, the relative decrease from the control value, in per cent) was 0.05% (inactive).
As to `CN(C)CCN=c1cc(-c2ccccc2)oc2ccc(Cl)cc12`, the inhibition is 5.11% (inactive).
In the case of `Cc1nc(CNS(=O)(=O)c2ccc(Oc3ccccc3)cc2)cs1`, the inhibition was 13.7% (inactive).
The figure for `CCN1C(=O)[C@H]2[C@@H](c3ccc(SC4CCCCC4)c(OC)c3)N[C@@](Cc3ccccc3)(C(=O)OC)[C@H]2C1=O` is -5.41% (inactive); for `COc1ccc(C)cc1S(=O)(=O)N(CC(=O)Nc1cccc([N+](=O)[O-])c1)c1ccc(C)cc1` it is -21.3% (inactive); for `O=C1CSC(=S)N1/N=C/c1ccc(O)c([N+](=O)[O-])c1` it is 31.7% (active).
As to `O=C(Nc1cccc2c1CCCC2)c1ccc(F)cc1`, the inhibition was 7.49% (inactive).
Take `COc1nc(Oc2ccc(=O)n(C)n2)nc(N(C)C)n1`: the inhibition is 4.35% (inactive).
Consider `COC(=O)CNC(=O)C(CCSC)NC(C)=O` (stereo not given), for which the inhibition is -4.04% (inactive).
Consider `N#Cc1ccc(S(=O)(=O)NCC(=O)OCC(=O)NCCc2ccccc2)cc1`, for which the inhibition is -8.29% (inactive).
As to `CCOC(=O)CNC(=O)CSc1ncccc1-c1nc2ccccc2[nH]1`, the inhibition is -4.22% (inactive).
Take `CCOC(=O)CCCNC(=O)COC(=O)c1cc(Br)c(Br)s1`: the inhibition was -2.8% (inactive).
With `O=C1C(Cl)=C(Oc2ccccc2)C(=O)c2ccccc21`, the inhibition was 37.3% (active).
In the case of `Cc1ccc(-c2noc(CNC(=O)c3ccoc3C)n2)cc1`, the inhibition was 7.91% (inactive).
Take `O=C(COc1ccc(S(=O)(=O)NCc2ccccc2)cc1)N1CCOCC1`: the inhibition is -1.1% (inactive).
For `Clc1cc(NC2CCCCC2)ncn1`, the inhibition was 6.06% (inactive).
Regarding `CC(=O)Nc1ccc(NC(=O)C2CCCN(S(=O)(=O)c3ccc(Cl)cc3)C2)cc1` (stereo not given), the inhibition is 4.7% (inactive).
As to `COc1cc(CNCCN(C)C)ccc1OCc1c(F)cccc1Cl`, the inhibition is 7.89% (inactive).
Turning to `O=C(/C=C(O)/C=C/c1ccc(O)cc1)/C=C/c1ccc(O)cc1`, the inhibition is 36.6% (active).
As for `CCN(CC)CCCC(C)n1c2nc(=O)[nH]c(=O)c-2nc2cc(Cl)ccc21` (stereo not given), the inhibition is 57.6% (active).
`CC(C)n1cnc2c(NCc3ccccc3)cc(OCC3CCN(C)CC3)cc21`: the inhibition was 49.8% (active).
With `Cc1cc(C(=O)N/N=C/c2ccc(O)c([N+](=O)[O-])c2)c(C)n1-c1ccc(F)cc1` the figure was 9.16% (inactive); with `Cc1ccc(-c2cc(C(=O)NCc3cn(C)nc3C)c3cc(Br)ccc3n2)cc1`, -4.68% (inactive).
With `OC(c1ccccc1)C(CN1CCOCC1)c1ccccc1` (stereo not given), the inhibition is 0.69% (inactive).
`CCc1ccc(OCC(=O)NCC(c2ccc(Cl)cc2)N2CCCCC2)cc1` (stereo not given): the inhibition was 1.46% (inactive).
On to `COc1ccc(C(=O)COC(=O)c2ccc([N+](=O)[O-])s2)cc1OC`, for which the inhibition is 33.9% (active).
On to `Nc1ccc2nc3c(=O)[nH]c(=S)[nH]c3nc2c1`, for which the inhibition was 48.8% (active).
With `Cn1ncc(Br)c1C(=O)NC1CCCC1` the figure was 4.81% (inactive); with `Cc1ccc(F)cc1NC(=O)Cc1nn(C)c(=O)c2ccccc12`, -8.34% (inactive).
As to `CN1CCN(/N=C2/C(=O)Nc3ccc([N+](=O)[O-])cc32)CC1`, the inhibition is 1.85% (inactive).
In the case of `Cc1nnc(SCCCn2c(N3CCCCC3)nc3c2c(=O)[nH]c(=O)n3C)s1`, the inhibition was 5.57% (inactive).
Turning to `CCOc1cccc(/C=N/N2C(=O)CSC2=S)c1O`, the inhibition is 13.7% (inactive).
In the case of `CCCC1OC23CCCCC2C(C#N)(C#N)C1(C#N)C(=N)O3` (stereo not given), the inhibition was 27.8% (active).
In the case of `COc1ccc(N2CCN(C(=O)CN3C(=O)COc4ccccc43)CC2)cc1`, the inhibition is 3.49% (inactive).
Take `O=C(NCCc1ccccc1)Oc1ccc(Cl)cc1`: the inhibition is 2.38% (inactive).
In the case of `CSCCC(NC(=O)COc1ccccc1)C(=O)Nc1ccc(C)cc1` (stereo not given), the inhibition is 3.02% (inactive).
On to `O=C(CCCC(=O)N(CC(=O)NC1CCCC1)Cc1ccccc1Cl)Nc1ccccn1`, for which the inhibition is 7.22% (inactive).
With `Cc1c(C(=O)O)nnn1-c1nonc1N`, the inhibition is 3.33% (inactive).
For the compound `O=C(Nc1nnc(-c2ccccc2)o1)c1cccc(S(=O)(=O)N2CCOCC2)c1`, the inhibition was 4.84% (inactive).
As for `COc1cc(OC)cc(-c2c(C#Cc3ccsc3)c3cc(-c4ccc(SC)cc4)ccc3n2C)c1`, the inhibition is 11.8% (inactive).
The figure for `Cc1cc2cc3c(N)[nH]nc3nc2cc1C` is 5.34% (inactive).
Turning to `CN(C(=O)c1cccc(NC(=O)Cc2cccc(NC(=O)C3CCCN(C(=O)C4CC4)C3)c2)c1)C1CCC1` (stereo not given), the inhibition is 1.82% (inactive).
For `O=C(NN=Cc1ccccc1O)NN=Cc1ccccc1O`, the inhibition was 7.65% (inactive).
Consider `COc1ccc(N(CC(=O)NCC2CCCO2)C(=O)CCC(=O)Nc2nccs2)c(OC)c1` (stereo not given), for which the inhibition is 2.48% (inactive).
Consider `CCCCNC(=O)N(O)C1N(/N=C/c2ccc(N(C)C)cc2)C(=S)SC1(C)C` (stereo not given), for which the inhibition is 40.5% (active).
The figure for `CCN(CC(=O)Nc1c(F)cccc1F)C(=O)c1cnc(C)cn1` is -0.64% (inactive); for `O=C(Nc1ccc(Br)cc1)C1CCC(=O)N1Cc1ccccc1Cl` (stereo not given) it is 7.1% (inactive); for `CCC(C)N1C(=S)SC(C)(C)C1N(O)C(=O)NC1CCCCC1` (stereo not given) it is 3.27% (inactive).
Consider `COCCNC(=S)Nc1cc(S(=O)(=O)N2CCOCC2)ccc1N1CCCCC1`, for which the inhibition was 7.35% (inactive).
Consider `Cc1ccc(NC(=O)COc2ccc(/C=N\NC(=O)c3cccnc3)cc2)cc1C`, for which the inhibition is -9.46% (inactive).
In the case of `COc1ccccc1-c1nnc2n1N=C(c1ccc(OC(F)F)c(OCC3CC3)c1)CS2`, the inhibition is -0.82% (inactive).
The figure for `N#C/C=C1\Sc2ccccc2C(=O)N1CC(=O)N1CCN(S(=O)(=O)c2ccccc2)CC1` is 5.99% (inactive); for `CN(N)c1nc(N2CCCC2)nc(N2CCCC2)n1` it is -3.46% (inactive).
For `Cc1ccc(CNS(=O)(=O)c2ccc3c(c2)N(C)CCO3)cc1`, the inhibition was 8.72% (inactive).
Take `COc1ccccc1N1CCN(c2nc(C)cc(=O)[nH]2)CC1`: the inhibition is 9.92% (inactive).
The figure for `c1ccc(CC2CCN(c3nc4ccccc4n4cnnc34)CC2)cc1` is -2.84% (inactive); for `Clc1ccc(C=NC23CN4CN(CN(C4)C2)C3)cc1` it is 0.87% (inactive); for `CC1CCN(CCCn2c(SCC(=O)NC3CCCC3)nc3ccccc3c2=O)CC1` it is 6.29% (inactive).
For `Cn1ncc2c(N3CCCCC3)nc(NCCCO)nc21`, the inhibition is 8.53% (inactive).
With `CC(C)CN1CC(C)C(=O)N(c2ccccc2)C1=S` (stereo not given) the figure was 0.15% (inactive); with `CC(NC(=O)COc1cccnc1[N+](=O)[O-])c1ccc(Cl)cc1Cl` (stereo not given), 9.45% (inactive).
As to `O=C(Nc1cccn(Cc2ccccc2Cl)c1=O)NC1CCCCC1`, the inhibition was -6.16% (inactive).
On to `O=P(c1ccc2c(c1)OCCO2)(N1CCOCC1)N1CCOCC1`, for which the inhibition was 6.13% (inactive).
Turning to `CCC(CO)Oc1cc(NC(=O)c2cccc(F)c2)c2ncn(C(C)C)c2c1` (stereo not given), the inhibition is -2.61% (inactive).
With `COc1cccc2c1C(=O)c1c(O)c3c(c(O)c1C2=O)CC(O)(C(C)=NNC(=O)c1ccc(Cl)c(Cl)c1)CC3OC1CC(N)C(O)C(C)O1` (stereo not given) the figure was 44.5% (active); with `CCOC(=O)c1ccn(-c2nc(-c3ccco3)cc(C(F)(F)F)n2)n1`, 1.73% (inactive).
The figure for `O=C(Oc1cccc(N2C(=O)C3C4c5ccccc5C(c5ccccc54)C3C2=O)c1)c1ccco1` (stereo not given) is 12.6% (inactive); for `COc1ccc(N2CCN(C3CCCCC3NS(=O)(=O)c3ccccc3)CC2)cc1` (stereo not given) it is 7.46% (inactive).
As for `CN(CC(=O)NCc1ccc2c(c1)OCO2)CC(=O)Nc1ccc(F)c(F)c1F`, the inhibition was 7.36% (inactive).
As for `O=C(Nc1nnc(-c2ccc(F)cc2)s1)c1c(F)cccc1Cl`, the inhibition is 4.95% (inactive).
The figure for `O=C(Nc1ccc(OC(F)(F)F)cc1)c1ccc2c(c1)no[n+]2[O-]` is 51.2% (active).
With `CCSC(C)CC1C/C(=N/O)c2c(C)noc2C1` (stereo not given) the figure was 4.48% (inactive); with `CC(=O)c1c(C)[nH]c(C(=O)N2CCN(S(=O)(=O)c3ccc(F)c(F)c3)CC2)c1C`, 0.06% (inactive); with `COC(=O)C1=C(C)NC(=O)/C1=C/c1ccc(CNS(=O)(=O)c2ccc(C)cc2)o1`, 10.7% (inactive).
With `CCC(CO)Oc1cc(NC(=O)c2cccc3ccccc23)c2ncn(C(C)C)c2c1` (stereo not given), the inhibition is -4.73% (inactive).
As for `Cn1ncc2c(Nc3cccc4ccccc34)ncnc21`, the inhibition was -1.17% (inactive).
For `O=C(COC(=O)c1cccnc1Cl)NC12CC3CC(CC(C3)C1)C2`, the inhibition is 16.2% (inactive).
Turning to `c1coc(-c2nc3nc4ccccc4n3nc2-c2ccco2)c1`, the inhibition was 41.5% (active).
Take `ON=C1/C(=N\O)CC2(C/C1=N/O)OCCO2`: the inhibition is 32.1% (active).
The figure for `Cc1ccc(C)c(NC(=O)COC(=O)CSc2ccccc2)c1` is 1.73% (inactive).
Turning to `COc1ccc(NC(=O)ON=C2c3ccccc3-c3ccccc32)cc1`, the inhibition is 31.6% (active).
For the compound `CCCCNC(=O)N(O)C1N(/N=C/c2ccccc2O)C(=S)SC1(C)C` (stereo not given), the inhibition is -1.86% (inactive).
With `CCOCCCN(C)C1CCN(C(=O)c2oc3ccccc3c2NC(=O)COc2cccc(C)c2)CC1` the figure was 7.03% (inactive).
Regarding `COc1cc2c(C(=O)N(C)c3cc(Cl)ccc3OC)cn(C)c(=O)c2cc1OC`, the inhibition was 6.3% (inactive).
For the compound `CCCc1ccc(OCC(O)CN2CCN(C(=O)OCC)CC2)cc1` (stereo not given), the inhibition was -2.88% (inactive).
Regarding `Cc1nc(NC(CC(C)C)C(=O)O)c2nc(C)oc2n1` (stereo not given), the inhibition was 7.36% (inactive).
For `O=C1c2cccc(OCC(=O)N3N=C(c4cccs4)CC3c3ccc(F)cc3)c2CCN1Cc1ccccc1` (stereo not given), the inhibition was 3.19% (inactive).
The figure for `O=C(CN1CCN(C(=O)c2ccco2)CC1)Nc1ccc(Cl)c(C(F)(F)F)c1` is 8.31% (inactive); for `Cc1ccc(S(=O)(=O)N2CCN(C)CC2)cc1` it is 2.98% (inactive); for `CCOC(=O)c1ccc(-c2ccc(C(=O)Nc3cccnc3)o2)cc1` it is -6.74% (inactive).
